Laboratory results taken from PubChem BioAssay (NCATS).
Results filed as inconclusive are left out. The source made the active and inactive calls. Calls come from the whole dose curve.

test: VSVG counterscreen qHTS to identify inhibitors of SARS-CoV-2 cell entry (AID 1645847); conditions: VSV-G pseudotyped particle entry, luciferase; series mostly up to 57.2 µM; note: nearly all actives have a fitted effect of over 65% in size
In short: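 Luminescence from a luciferase reporter, normalised to bald particle and VSV-G pseudotyped particle wells, is the read-out. Cells are HEK293 expressing human ACE2, exposed to compound 1 h before a 48 h particle infection at 37 °C.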
Potency is the fitted concentration of half-maximal effect.

Row | SMILES | Potency
1 | O=C(Nc1ccnc(NC(=O)C2CC2)c1)c1c(Cl)cccc1Cl | 2710 nM (active)
2 | COc1cccc2c1C(=O)c1c(O)c3c(c(O)c1C2=O)C[C@@](O)(/C(CO)=N/NC(=O)CCCCCN1C(=O)C=CC1=O)C[C@@H]3O[C@H]1C[C@H](N)[C@H](O)[C@H](C)O1 | 341 nM (active)
3 | CNCCCOc1cc(F)c(-c2c(Cl)nc3ncnn3c2N[C@@H](C)C(F)(F)F)c(F)c1 | 121 nM (active)
4 | CN1CC[C@@H](NC(=O)Nc2ccc(C#N)cc2)C[C@@H]1c1nc2ccccc2[nH]1 | 24100 nM (active)
5 | CS(=O)(=O)N1CCC(NC(=O)c2[nH]ncc2NC(=O)c2c(Cl)cccc2Cl)CC1 | 96.1 nM (active)
6 | Nc1nc2c(c(=O)[nH]1)N1CN(c3ccc(C(=O)N[C@@H](CCC(=O)O)C(=O)O)cc3)CC1CN2 (some centres not stated) | 3410 nM (active)
7 | N#Cc1cccnc1N1CCN(C(=O)c2cccc(Cc3n[nH]c(=O)c4ccccc34)c2)CC1 | 60.7 nM (active)
